Bioassay records as filed in PubChem BioAssay.
mHTT-CaM PPI inh = mutant huntingtin-calmodulin interaction inhibitors – biochemical, AlphaScreen, primary screen; P42858; AlphaScreen His-mHTT/GST-CaM binding, luminescence; inhibition, % at 15 µM; 190,000 tested, 3.6% active; AID 1671202, 2021;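 also: 0% = both proteins with DMSO and 100% = one protein alone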
Target sequence (P42858 whole entry, looked up, stated change not applied): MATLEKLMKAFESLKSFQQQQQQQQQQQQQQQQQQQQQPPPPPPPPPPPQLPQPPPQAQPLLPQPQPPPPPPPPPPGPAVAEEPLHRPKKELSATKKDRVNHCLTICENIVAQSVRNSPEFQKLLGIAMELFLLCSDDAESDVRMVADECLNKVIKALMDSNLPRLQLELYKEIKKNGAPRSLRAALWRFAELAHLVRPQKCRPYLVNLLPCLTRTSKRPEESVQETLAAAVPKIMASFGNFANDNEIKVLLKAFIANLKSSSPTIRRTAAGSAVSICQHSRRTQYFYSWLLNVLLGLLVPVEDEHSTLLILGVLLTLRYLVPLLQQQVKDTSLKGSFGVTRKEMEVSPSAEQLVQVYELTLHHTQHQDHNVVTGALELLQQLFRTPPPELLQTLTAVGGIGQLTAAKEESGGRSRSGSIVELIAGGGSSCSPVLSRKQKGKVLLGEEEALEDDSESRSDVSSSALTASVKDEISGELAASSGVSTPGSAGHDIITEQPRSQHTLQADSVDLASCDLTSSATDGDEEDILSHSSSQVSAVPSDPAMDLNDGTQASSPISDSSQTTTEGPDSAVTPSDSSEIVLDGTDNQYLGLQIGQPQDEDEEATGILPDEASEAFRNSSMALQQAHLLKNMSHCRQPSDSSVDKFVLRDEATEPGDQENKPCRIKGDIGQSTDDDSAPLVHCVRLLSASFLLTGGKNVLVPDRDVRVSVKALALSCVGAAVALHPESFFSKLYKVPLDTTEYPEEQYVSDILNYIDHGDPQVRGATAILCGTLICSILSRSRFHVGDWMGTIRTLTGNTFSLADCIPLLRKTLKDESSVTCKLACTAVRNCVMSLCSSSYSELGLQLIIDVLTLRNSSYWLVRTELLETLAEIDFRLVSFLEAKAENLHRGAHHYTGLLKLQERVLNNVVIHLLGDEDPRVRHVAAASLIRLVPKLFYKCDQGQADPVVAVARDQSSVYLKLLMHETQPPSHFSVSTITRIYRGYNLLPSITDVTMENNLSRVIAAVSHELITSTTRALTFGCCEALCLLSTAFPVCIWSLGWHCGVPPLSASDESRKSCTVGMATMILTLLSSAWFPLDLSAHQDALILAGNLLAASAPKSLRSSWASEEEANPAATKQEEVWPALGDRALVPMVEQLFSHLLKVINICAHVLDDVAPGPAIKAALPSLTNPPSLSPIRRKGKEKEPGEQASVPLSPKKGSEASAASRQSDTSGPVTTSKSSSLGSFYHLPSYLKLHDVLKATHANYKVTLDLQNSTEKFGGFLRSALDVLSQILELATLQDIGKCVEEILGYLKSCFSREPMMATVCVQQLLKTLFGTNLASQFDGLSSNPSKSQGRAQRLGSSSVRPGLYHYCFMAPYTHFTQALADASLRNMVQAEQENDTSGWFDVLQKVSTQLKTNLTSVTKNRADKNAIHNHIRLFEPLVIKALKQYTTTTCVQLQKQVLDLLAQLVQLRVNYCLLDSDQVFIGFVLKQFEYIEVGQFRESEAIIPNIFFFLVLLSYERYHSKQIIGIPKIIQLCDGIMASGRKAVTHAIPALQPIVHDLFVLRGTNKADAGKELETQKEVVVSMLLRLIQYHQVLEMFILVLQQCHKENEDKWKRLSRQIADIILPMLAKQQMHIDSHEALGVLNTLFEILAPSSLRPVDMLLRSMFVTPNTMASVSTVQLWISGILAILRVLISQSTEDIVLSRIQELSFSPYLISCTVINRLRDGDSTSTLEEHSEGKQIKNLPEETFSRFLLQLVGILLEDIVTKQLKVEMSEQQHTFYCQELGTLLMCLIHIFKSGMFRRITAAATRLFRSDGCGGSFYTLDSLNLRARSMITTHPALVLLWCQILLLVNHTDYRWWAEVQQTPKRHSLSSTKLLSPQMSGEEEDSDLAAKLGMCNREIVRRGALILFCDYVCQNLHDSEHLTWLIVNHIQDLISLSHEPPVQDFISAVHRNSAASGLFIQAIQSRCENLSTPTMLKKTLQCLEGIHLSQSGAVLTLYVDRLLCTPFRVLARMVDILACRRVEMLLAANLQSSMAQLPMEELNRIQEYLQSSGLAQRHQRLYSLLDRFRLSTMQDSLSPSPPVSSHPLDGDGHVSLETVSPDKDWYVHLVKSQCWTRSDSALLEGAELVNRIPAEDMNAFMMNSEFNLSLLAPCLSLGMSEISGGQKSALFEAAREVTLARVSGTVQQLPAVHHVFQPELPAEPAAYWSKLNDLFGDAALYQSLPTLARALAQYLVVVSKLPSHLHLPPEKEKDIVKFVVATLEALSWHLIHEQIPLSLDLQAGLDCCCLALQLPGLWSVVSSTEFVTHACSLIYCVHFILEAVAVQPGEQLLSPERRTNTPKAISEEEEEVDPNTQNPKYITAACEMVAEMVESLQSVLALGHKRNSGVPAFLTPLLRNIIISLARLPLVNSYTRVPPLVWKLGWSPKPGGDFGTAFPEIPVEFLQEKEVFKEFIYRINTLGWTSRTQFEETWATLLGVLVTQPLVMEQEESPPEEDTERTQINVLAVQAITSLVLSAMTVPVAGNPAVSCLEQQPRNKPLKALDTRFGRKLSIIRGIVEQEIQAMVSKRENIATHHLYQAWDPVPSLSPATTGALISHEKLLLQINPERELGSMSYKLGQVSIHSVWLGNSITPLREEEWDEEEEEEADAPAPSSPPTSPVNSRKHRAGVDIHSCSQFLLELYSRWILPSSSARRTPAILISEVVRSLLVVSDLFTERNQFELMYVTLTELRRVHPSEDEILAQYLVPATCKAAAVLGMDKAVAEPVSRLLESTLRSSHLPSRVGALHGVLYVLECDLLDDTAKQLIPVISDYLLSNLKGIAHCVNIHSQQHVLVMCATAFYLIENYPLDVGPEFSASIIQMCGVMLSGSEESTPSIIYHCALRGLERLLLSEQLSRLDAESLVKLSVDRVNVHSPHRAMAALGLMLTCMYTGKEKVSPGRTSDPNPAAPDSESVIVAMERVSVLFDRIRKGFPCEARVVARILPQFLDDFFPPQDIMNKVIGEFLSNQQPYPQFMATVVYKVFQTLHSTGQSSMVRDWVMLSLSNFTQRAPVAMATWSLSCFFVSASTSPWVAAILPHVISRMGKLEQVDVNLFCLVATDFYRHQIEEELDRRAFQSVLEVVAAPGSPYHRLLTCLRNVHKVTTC
Pf apPOL block = Pf-apPOL inhibitors, biochemical, fluorescence. AID 1794808, 2022. Recombinant Pf-apPOL, molecular beacon fluorescence, 1.5 h. inhibition, % at 10 µM. 210,000 tested, 0.25% active
Starred values were filed as active, the others as inactive; i = inactive; . = not tested or not shown; + = active, no number. Shown are actives, neighbours in structure and some others; about 3.5% of the full set was active somewhere. Rule as the data show it: active = inhibition above about 50%; inactive = the rest.

SMILES	mHTT-CaM PPI inh	Pf apPOL block
CCOc1ccc(C=Nc2ccc(S(=O)(=O)Nc3ccccn3)cc2)cc1OCC	-1	6
O=[N+]([O-])c1ccc(N2CCCC2)c(F)c1	4	-4
O=C(Nc1ccccc1C(=O)O)c1ccccc1	-3	-120
O=C(CN1C(=O)c2cccc([N+](=O)[O-])c2C1=O)Nc1ccc(OC(F)(F)F)cc1	-7	-3
COc1ccc(OC)c(NC(=O)N2CCC3(CC2)Nc2cc(F)ccc2-n2cccc23)c1	63*	1
COc1ccc(C=C2Oc3c(ccc4c3CN(c3ccc5c(c3)OCCO5)CO4)C2=O)cc1OC	3	3
Cc1cccc(-n2c(=O)n(C(C)C)c(=O)c3c2ncn3Cc2ccc(F)cc2)c1	22	-4
Cc1c(C)n(CC(O)CNc2ccc(Br)cc2)c2ccccc12 (centres undefined)	100*	6
c1ccc(Nc2nc(-c3ccccn3)cs2)nc1	100*	0
COc1ccc(N2CCN(C(=O)c3nc(-c4cccc(F)c4)n4c3CCCCC4)CC2)cc1	44	0
COc1cc(/C=C2\C(=O)Nc3ccc(Br)cc32)cc([N+](=O)[O-])c1O	96*	0
COCCn1cnc2sc(C(=O)Nc3cccc(C(F)(F)F)c3)c(C)c2c1=O	19	-3
CCCOc1ccc(-c2[nH]ncc2Oc2ccccc2)c(O)c1	80*	-4
c1cc(Nc2ncnc3sc4c(c23)CCC4)ccn1	4	4
CN1C(=O)N(C)C(=O)C(CCc2ccncc2)(Cc2ccc(OCc3ccccc3)cc2)C1=O	1	-6
O=C(NC1CCCC1)c1ccc2ncc3c(=O)n(-c4ccc(Cl)cc4)[nH]c3c2c1	86*	5
CC(=O)N(N=Cc1ccc(F)cc1)C1=NN(C(C)=O)C(c2ccc(F)cc2)S1 (centres undefined)	.	-8
COc1cc(C2CC(=O)c3cnc(NC(=O)c4ccccc4)nc3C2)cc(OC)c1OC (centres undefined)	-4	-2
Nc1nc2n(n1)C(c1cccs1)CC(c1ccc(Cl)c(Cl)c1)N2 (centres undefined)	84*	-8
Cc1ccc(C(=O)N2CCC(OCc3nc(C4CC4)no3)CC2)cn1	2	-3
Cc1c(Cl)c(C)c(C=O)c(O)c1Br	79*	-3
CC(C)=CC1C(CN)C1(C)C (centres undefined)	96*	-5
CCCC1CCC2(CCCN2CCOC(=S)Nc2ccccc2)CC1 (centres undefined)	61*	-7
O=C1CSC(=O)N1CC(O)Cn1c2ccc(Br)cc2c2cc(Br)ccc21 (centres undefined)	27	.
Cc1noc(C(F)(F)F)c1C(=O)ON=C(N)c1ccc(C(F)(F)F)cc1	.	-7
SMILES	mHTT-CaM PPI inh	Pf apPOL block
C=CCN1C(=O)C(O)(CC(=O)c2ccc([N+](=O)[O-])cc2)c2ccccc21 (centres undefined)	16	-4
O=c1[nH]cc(-n2c(=O)c3cc4c(=O)n(-c5c[nH]c(=O)[nH]c5=O)c(=O)c4cc3c2=O)c(=O)[nH]1	-1	2
COC(=O)Oc1cc2oc(=O)sc2cc1Cl	22	0
N#CC1=C(N)C(C#N)(C#N)C(c2ccc(Cl)c(Cl)c2)C2CCCC=C12 (centres undefined)	100*	6
O=C(Cc1cccs1)Nc1ccc(O)cc1C(=O)O	-1	1
Cc1ccccc1S(=O)(=O)N1CCc2c(c(COCc3ccccc3)nn2C)C1	60*	3
COc1cc(/C=C2\C(=O)ON=C2C)cc(Br)c1OCc1ccccc1F	64*	-4
CC(=O)Nc1cccc(NC(=O)c2ccccc2[N+](=O)[O-])c1	0	-10
N#C/C(=C\c1cn(Cc2ccc(Cl)cc2)c2ccccc12)c1nn(CCO)c(N)c1C#N	69*	-2
O=C(NC(c1ccccc1Cl)c1ccc2cccnc2c1O)c1ccccc1 (centres undefined)	73*	4
NNc1nnc2c(n1)[nH]c1ccccc12	100*	-7
COc1cccc(C2C(C(=O)Nc3ccccn3)=C(C)NC3=C2C(=O)CCC3)c1 (centres undefined)	-1	3
COc1ccc(CN2CC[C@H]3C=CC[C@@H](C(=O)O)[C@H]3C2=O)cc1OC	3	-2
COc1ccc(-c2c(-c3ccc(O)cc3O)n[nH]c2C)cc1	35	12
CCCC(=O)Nc1nnc(C2CC(=O)N(c3ccc(Cl)cc3)C2)o1 (centres undefined)	10	-4
Cc1ccccc1N1CCN(C(C)C(=O)NCc2cccnc2)CC1 (centres undefined)	6	-7
COc1ccc(C)cc1NC(=O)CN1CCc2ccccc2C1C(=O)N1CCC(C)CC1 (centres undefined)	61*	-5
CC1C2NC(=O)N(Cc3ccccc3)C1(C)Oc1ccccc12 (centres undefined)	68*	0
O=C(Nc1ccc(I)cc1)c1ccncc1	-1	-4
CCn1c(N2CCC(C(=O)NCc3ccc(F)cc3)CC2)cc(=O)n(C)c1=O	42	-5
Nc1ccc(-c2nc3ccc(N)cc3[nH]2)cc1	22	-8
CCC(=O)Nc1ccccc1Cl	-10	0
CCOC(=O)c1cnc2nc(C)ccc2c1Nc1cc(F)cc(F)c1	35	1
Cc1ccc(C)c(-c2csc(=Nc3ccccc3)n2CCCO)c1	100*	-3
COc1ccc(C2C(C#N)=C(N)Oc3n[nH]c(-c4ccc(OC)c(OC)c4)c32)cc1O (centres undefined)	10	-1
SMILES	mHTT-CaM PPI inh	Pf apPOL block
CCCN1C(=O)Cc2cc(C(=O)N3CCN(c4cccc(C)c4)CC3)ccc21	49	-5
Cn1c(=O)c(C(=O)NCc2ccc(Cl)cc2)nc2cccnc21	5	-1
COc1ccc(C(CCN2CCCC(C)C2)c2c(OC)cc(OC)c3c(C)cc(=O)oc23)cc1 (centres undefined)	20	-8
COc1cc(C2N(c3ccc(Cl)cc3)C(=O)C3CCCN32)cc(OC)c1OC (centres undefined)	40	-6
COc1ccc(-c2nc3n(n2)C(c2ccc(OC)cc2)C2=C(CCCC2=O)N3)cc1 (centres undefined)	47	-1
CN1CCN(c2cccc3c2S(=O)(=O)N[C@H](Cc2ccccc2)CO3)CC1	-3	-8
COc1cc(OC)c2ccc(=O)oc2c1C(CCN1CCCCC1)c1ccc(N(C)C)cc1 (centres undefined)	42	-12
COc1c(Cl)cc(Cl)cc1C1C(C#N)=C(N)Oc2n[nH]c(-c3cccs3)c21 (centres undefined)	74*	0
Cc1ccc(NC(=O)/C(=C\c2ccc3c(c2)OCO3)NC(=O)c2ccccc2Br)cc1	9	0
COc1ccc(NS(=O)(=O)c2ccc(C)c(C(N)=O)c2)cc1	-1	-6
Fc1ccc(CN2CCc3nc(N4CCN(c5ccccc5)CC4)ncc3C2)cc1F	100*	5
O=C(Nc1ccc2c(c1)OCCO2)N1CCC2(CC1)Nc1ccccc1-n1cccc12	62*	4
COc1cccc(NC(=O)N2CCC(c3nc4ccncc4n3C)C2)c1 (centres undefined)	2	-6
Cc1ccc2c(c1)C(c1ccccc1)N(C(=O)c1cccc(C(F)(F)F)c1)CC(=O)N2 (centres undefined)	33	-4
CCN1c2cc(C)ccc2-n2cccc2C12CCN(C(=O)Nc1ccccc1)CC2	52*	-6
O=C(CCC1CCCCC1)NCc1ccc2[nH]c3c(c2c1)CCCC3	98*	-7
CCCC1c2ccc(C)n2CCN1C(=O)Nc1ccc(Cl)cc1 (centres undefined)	51*	-4
Cc1c(F)cccc1NC(=O)Nc1ccc2nnc(C)n2c1	11	2
CN(C)C(=O)c1cc2c(s1)CCC(C(=O)Nc1ccc(F)c(F)c1)C2 (centres undefined)	-5	1
Cc1nc(C(=O)Nc2ccccc2)c(C)n1C1CCN(S(C)(=O)=O)CC1	2	-1
